AmpC inh no detg – blocks E. coli AmpC beta-lactamase in detergent-free assay; P00811; AmpC nitrocefin hydrolysis, absorbance 480 nm, 0.0001% Triton; Potency, µM (titrated, usually from 57.1 µM), without a hit: top-dose activity change, negative = inhibition, usual class: inhibitors; hit rate 0.52% among 330,000; AID 485341;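 also: plate controls were no compound for no effect and no enzyme for full effect; nearly all actives have a fitted effect of over 20% in size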
Target sequence (P00811 whole entry, looked up): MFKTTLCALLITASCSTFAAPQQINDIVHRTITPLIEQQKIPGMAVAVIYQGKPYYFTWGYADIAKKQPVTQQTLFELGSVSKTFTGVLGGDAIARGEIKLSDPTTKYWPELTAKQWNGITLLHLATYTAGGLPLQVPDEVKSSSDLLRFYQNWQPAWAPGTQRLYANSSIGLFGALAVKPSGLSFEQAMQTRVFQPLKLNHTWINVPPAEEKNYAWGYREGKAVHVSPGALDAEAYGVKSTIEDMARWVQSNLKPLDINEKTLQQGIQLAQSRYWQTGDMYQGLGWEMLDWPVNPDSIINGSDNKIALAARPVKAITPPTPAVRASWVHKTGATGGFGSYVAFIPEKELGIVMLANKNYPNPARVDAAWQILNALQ
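AmpC (5.3 nM in the dispensed reagent) in 20 mM phosphate pH 7.0 with 0.01% (detergent screen) or 0.0001% Triton X-100 was preincubated with compounds for 15 min at room temperature. Nitrocefin was then added from an 800 uM solution, and hydrolysis was followed at 480 nm.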
AmpC inh detg – inhibitors of E. coli AmpC beta-lactamase with detergent; AmpC hydrolysis of nitrocefin, absorbance 480 nm, 0.01% Triton; Potency, µM (top dose mostly 114 µM), inactives show at the highest dose activity change, negative = inhibition, most hits filed as inhibitors; hit rate 0.041% among 370,000; AID 485294;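 also: 0% = no-compound wells and -100% = no-enzyme wells; nearly all actives have a fitted effect of over 25% in size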
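AmpC (5.3 nM in the dispensed reagent) in 20 mM phosphate pH 7.0 with 0.01% (detergent screen) or 0.0001% Triton X-100 was preincubated with compounds for 15 min at room temperature. Nitrocefin was then added from an 800 uM solution, and hydrolysis was followed at 480 nm.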
Sm TGR inh – inhibitors of Schistosoma mansoni thioredoxin glutathione reductase | Q962Y6 | purified TGR, DTNB reduction, TNB absorbance 405 nm | Potency, µM (series often up to 114 µM), without a hit: at the top dose activity change, negative = inhibition, most hits filed as inhibitors | hit rate 3% among 360,000; also: nearly all actives have a fitted effect of over 60% in size
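TGR 20 nM + NADPH 100 uM (dispensed conc.), cpd preinc 15 min RT; start with NADPH (500 uM addition) then DTNB (15 mM addition). Kinetic TNB absorbance, 405 nm filter. Four-parameter Hill fit across titration.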
AMA1-RON2 inh – AMA1-RON2 (P. falciparum) interaction inhibition; AlphaScreen AMA1-biotinylated RON2 peptide binding; hit rate 0.2% among 360,000; Potency, µM (series often up to 58.2 µM), without a hit: top-dose activity change, negative = inhibition, most hits filed as inhibitors;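 also: 0% = vehicle wells and -100% = peptide control; nearly all actives have a fitted effect of over 45% in size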
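AMA1 (3D7) with his tag at 25 nM final met compounds first, then biotinylated RON2 peptide at 25 nM; detection used donor plus acceptor beads, 10 µg/mL apiece, read by AlphaScreen after 30 min at room temperature.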
FMDV inh – blocks foot and mouth disease virus. hit rate 1.2% among 410,000. AID 1159524. Potency, µM (highest dose often 57.9 µM), inactives show at the top dose activity change, negative = inhibition, usual class: inhibitors. FMDV antiviral cell-based qHTS; calls by dose curve; tested in HEK293T cells; also: read-out not given here; nearly all actives have a fitted effect of over 45% in size
Active calls of the source: *; ? = inconclusive; . = no result given; [ ] = another dose, or the depositor's remark. In the library only some 4.1% were active in any assay of this set; here they are far more common. Unless noted, calls follow the shape of the dose curve; as a rule, active = well fitted curve in the direction sought with a large enough effect; inconclusive = small, poorly fitted or top-dose-only effect, or another doubt; inactive = no such curve, though single readings can be large; an effect the other way counts as inactive or inconclusive. Unless noted, % is scaled to controls: 0 for no effect and ±100 for the full control effect; potency is read from the fitted curve at half-maximal effect.

SMILES	AmpC inh no detg	AmpC inh detg	Sm TGR inh	AMA1-RON2 inh	FMDV inh
O=C(O)c1cc(-c2ccc(N3CCOCC3)cc2)nn1-c1ccc(F)cc1	-19%	0%	-9%	-2%	-11%
COc1ccc(C[C@@H]2OC3(C=CC(=O)C=C3)O[C@H]2Cc2ccc(OC)cc2)cc1	.	.	.	18%	14µM*
O=[N+]([O-])c1ccc(/C=C2\CCC(C3=CCCC3)=C2N2CCOCC2)cc1	-48%	-4%	32µM*	-10%	-15%
N#Cc1c(-c2ccco2)cc(-c2ccccc2)[nH]c1=O	-43%	-7%	8.9µM*	-7%	-6%
Fc1ccc(C[n+]2csc3ccccc32)cc1	-21%	-12%	0%	-12%	-9%
CC(C)CC1(C(=O)NCCc2c[nH]c3ccccc23)C=CCN1C(=O)c1ccccc1 (centres undefined)	-8%	?	40µM*	-10%	9%
Oc1ccc(C(c2nnnn2CCc2ccccc2)N2CCN(c3nc4ccccc4s3)CC2)cc1 (centres undefined)	-23%	-14%	8.9µM*	70%	-2%
CCc1cccc(CC)c1NC(=O)Cn1nnc2sc3c(c2c1=O)CCCC3	.	26%	3%	.	0%
CCCCNC(=O)c1cccc(-n2cnc3cccnc32)c1C	.	6%	0%	.	0%
Cc1cc(NC(=O)c2ccc3c(c2)OCO3)ccc1NC(=O)c1ccccc1	-10%	-13%	-6%	9%	7.9e-05µM*
COCCn1c(=O)c(-c2ccc(Cl)cc2)nc2cnc(N3CCOCC3)nc21	.	.	.	.	-14%
COc1ccc(-c2noc(C3CC(=O)N(c4ccc5c(c4)OCCO5)C3)n2)c(OC)c1 (centres undefined)	.	-1%	6%	.	-13%
NC(=O)c1ccc(N=Nc2c(O)c3ccccc3[nH]c2=O)cc1	-10%	?	-2%	.	.
Cc1ccc(-c2cc3nc(C)cc(C)n3n2)cc1	11%	5%	.	3%	4%
O=C1CC(N2CCOCC2)C(=O)N1c1ccccc1Cl (centres undefined)	-20%	?	50µM*	2%	-9%
Cc1cc(C)cc(OCC(=O)N2N=C(C(F)(F)F)CC2(O)C(C)(C)C)c1 (centres undefined)	-26%	-13%	50µM*	2%	?
CCC(C)[C@H](N)c1nnc(SCc2ccc(Cl)c(Cl)c2)o1 (some centres undefined)	.	2%	2%	.	-18%
CCOC(=O)c1ccc(NC(=O)CC2NCCNC2=O)cc1 (centres undefined)	-11%	?	0%	-13%	9%
CCn1c(SCC(=O)N=Nc2c(O)[nH]c3ccccc23)nc2ccccc21	5µM*	-8%	-7%	-16%	-18%
COc1ccc(N2C(=O)CC(N3CCN(c4ccccc4)CC3)C2=O)cc1 (centres undefined)	40%	?	-27%	-2%	-10%
O=C(COc1ccccc1Cl)Nc1ccc(N2CCN(C(=O)c3ccccc3)CC2)cc1	59%	4%	4%	-25%	22µM*
O=C(Cn1ncc(Cl)c(Cl)c1=O)N1CCOCC1	-41%	-3%	-29%	-8%	0%
COc1ccc(-c2noc(CN(C)Cc3ccc(C)o3)n2)cc1	14%	-2%	35µM*	6%	1%
CCOc1ccccc1C1CC(=O)Nc2cc3c(cc21)OCCO3 (centres undefined)	-20%	?	-4%	25%	18µM*
COc1ccc(CNC(=O)c2ccc3c(c2)N(C)C(=O)C2CCCCN32)cc1OC (centres undefined)	.	15%	1%	.	-13%
SMILES	AmpC inh no detg	AmpC inh detg	Sm TGR inh	AMA1-RON2 inh	FMDV inh
CCOc1cc(-c2nnc(SCC(=O)NCc3ccccc3)nc2-c2ccc(OC)c(OCC)c2)ccc1OC	.	-7%	5%	.	-7%
CC(C)CN1C(=O)NC(NC(=O)c2cccs2)(C(F)(F)F)C1=O (centres undefined)	-23%	0%	7%	3%	-20%
Cc1sc2ncnc(SCc3ccco3)c2c1C	22%	?	-23%	-4%	?
COc1ccc(N=C2NC(=O)/C(=C\c3ccco3)S2)cc1	-40%	5%	28µM*	-11%	48%
CCOC(=O)c1noc2ncnc(Nc3cccc(OC)c3)c12	.	-7%	-1%	.	-2%
COC(=O)c1sc(NC(=O)/C=C/c2ccc(C)o2)nc1C	-21%	-6%	45µM*	8%	21%
CC(=O)c1cccc(N=Cc2c(O)ccc3ccccc23)c1	-14%	?	-17%	-4%	-13%
CCOC(=O)[C@]12Cc3cc(Cl)ccc3[C@H]1N(Cc1ccccc1)C(=O)c1cc(OC)ccc12	.	.	.	-1%	8.9µM*
Cc1noc(C)c1C(=O)N1CCC1(C)C(=O)NS(=O)(=O)c1ccccc1C(F)(F)F (centres undefined)	.	.	.	17%	5%
CCCCOc1ccc(C(=O)C(CN2CCOCC2)c2ccccc2)cc1 (centres undefined)	159%	-21%	6%	-15%	18µM*
CN(C)S(=O)(=O)c1cccc(NC(=S)Nc2ccc(Cl)cc2Cl)c1	-38%	9%	8.9µM*	28%	?
COc1ccc(-c2cc(C(F)(F)F)nc(SCCC(=O)Nc3cc(C)ccc3O)n2)cc1	.	31%	7%	.	?
O=C(NC1CCCCC1)c1nn2c(C(F)(F)F)cc(-c3ccco3)nc2c1Br	-19%	-4%	25µM*	-2%	0%
COc1ccc2c(c1)OCC(Cc1ccc(O)c(OC)c1)C2=O (centres undefined)	.	.	.	.	41%
COc1ccc(C(=O)CCC(=O)Nc2ccc(F)cc2F)cc1	.	-4%	0%	.	11%
COc1ccc(/C=N/NC(=O)c2ccco2)cc1Cn1nc(C)cc1C	-9%	3%	50µM*	14%	-6%
CC1Sc2ccc(S(=O)(=O)N3CCC(C(=O)Nc4ccc(Cl)cc4)CC3)cc2NC1=O (centres undefined)	-52%	-2%	-6%	-2%	14µM*
CSc1ncc(/C=C2/C(=O)NC(=O)N(c3ccc(Cl)cc3)C2=O)cn1	-35%	-13%	5.6µM*	11%	-5%
Cn1nccc1C(=O)NCC1CCC2(CCN(Cc3cccc4ncccc34)CC2)O1 (centres undefined)	.	.	.	.	-6%
CCCC(=O)Nc1nc2c(s1)COc1ccccc1-2	-22%	-6%	-3%	-2%	7%
CCC(=O)Nc1cccc(NC(=S)NC(=O)c2ccccc2Cl)c1	-48%	-6%	?	6%	22%
CCn1c(=O)c([N+](=O)[O-])c(NCCN(C)C)c2ccccc21	-7%	5%	11%	12%	-10%
